From PubChem BioAssay AID1159580 (chemical genetic matrix, 2015)
Screen size: about 5,500 compounds; about 2,000 (36%) were called active. Not shown: some 18% with an inconclusive outcome. Cut-off read from the data, not from the text of the source: active = normalized growth mostly below about 0.91 (no sharp cut-off); inconclusive = no clear call, values can overlap the other calls; inactive = mostly above about 0.92. The list shows a part of the results.

Experiment: chemical genetic growth profiling, strain panel (AID 1159580);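 note: tested at 20 µM; growth read once vehicle control cultures reached saturation at 30 °C; 1 = growth at the plate median or of vehicle wells; lower values mean less growth of the strain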
Conditions: growth OD

Measured: normalized growth

Cc1onc(-c2ccccc2Cl)c1C(=O)N[C@@H]1C(=O)N2[C@@H]1SC(C)(C)[C@@H]2C(=O)O
inactive: S. cerevisiae deletion strains, locus YJR066W, strain TOR1, hits give low values 0.986 | S. cerevisiae deletion strains, locus YKL009W, strain mrt4, hits give low values 1.02 | S. cerevisiae deletion strains, locus YKL068W, hits give low values 1.02 | S. cerevisiae deletion strains, locus YKL085W, strain MDH1 (second series), hits give low values 1.02 | S. cerevisiae deletion strains, locus YKL085W, strain MDH1, hits give low values 1.02 | S. cerevisiae deletion strains, locus YKL160W, strain elf1, hits give low values 1.02 | S. cerevisiae deletion strains, locus YKL190W, strain CNB1, hits give low values 1.01 | S. cerevisiae deletion strains, locus YKR001C, strain vps1, hits give low values 1.03 | S. cerevisiae deletion strains, locus YKR026C, strain gcn3, hits give low values 1.05 | S. cerevisiae deletion strains, locus YKR091W, strain srl3, hits give low values 1.02 | S. cerevisiae deletion strains, locus YLL001W, strain dnm1, hits give low values 1.02 | S. cerevisiae deletion strains, locus YLL026W, hits give low values 1.01 | S. cerevisiae deletion strains, locus YLL041C, strain sdh2, hits give low values 1.02 | S. cerevisiae deletion strains, locus YLR027C, strain aat2, hits give low values 1.01 | S. cerevisiae deletion strains, locus YLR039C, strain RIC1, hits give low values 1.02 | S. cerevisiae deletion strains, locus YLR058C, strain SHM2, hits give low values 1.02 | S. cerevisiae deletion strains, locus YLR102C, strain apc9, hits give low values 1.03 | S. cerevisiae deletion strains, locus YLR113W, strain HOG1, hits give low values 1.05 | S. cerevisiae deletion strains, locus YLR221C, strain rsa3, hits give low values 0.979 | S. cerevisiae deletion strains, locus YLR258W, strain gsy2, hits give low values 1.02 | S. cerevisiae deletion strains, locus YLR262C, strain YPT6 (second series), hits give low values 1 | S. cerevisiae deletion strains, locus YLR262C, strain YPT6, hits give low values 1.01 | S. cerevisiae deletion strains, locus YLR268W, strain sec22, hits give low values 1.04 | S. cerevisiae deletion strains, locus YLR320W, strain mms22, hits give low values 1 | S. cerevisiae deletion strains, locus YLR330W, strain CHS5, hits give low values 1.01 | S. cerevisiae deletion strains, locus YLR342W, strain FKS1 (second series), hits give low values 1.02 | S. cerevisiae deletion strains, locus YLR342W, strain FKS1, hits give low values 1.02 | S. cerevisiae deletion strains, locus YLR357W, strain rsc2, hits give low values 1.03 | S. cerevisiae deletion strains, locus YLR370C, strain arc18, hits give low values 1.02 | S. cerevisiae deletion strains, locus YLR371W, strain rom2, hits give low values 1.03 | S. cerevisiae deletion strains, locus YLR384C, strain iki3, hits give low values 1.02 | S. cerevisiae deletion strains, locus YLR418C, strain cdc73, hits give low values 1.04 | S. cerevisiae deletion strains, locus YML016C, strain PPZ1, hits give low values 1.01 | S. cerevisiae deletion strains, locus YML032C, strain rad52, hits give low values 1.01 | S. cerevisiae deletion strains, locus YML120C, strain ndi1, hits give low values 1.04 | S. cerevisiae deletion strains, locus YML124C, strain tub3, hits give low values 1.03 | S. cerevisiae deletion strains, locus YMR058W, strain fet3, hits give low values 1.04 | S. cerevisiae deletion strains, locus YMR078C, strain ctf18, hits give low values 1.04 | S. cerevisiae deletion strains, locus YMR125W, strain sto1, hits give low values 1.04 | S. cerevisiae deletion strains, locus YMR129W, hits give low values 1.01 | S. cerevisiae deletion strains, locus YMR205C, strain PFK2, hits give low values 1.04 | S. cerevisiae deletion strains, locus YMR223W, strain ubp8, hits give low values 1.02 | S. cerevisiae deletion strains, locus YMR231W, strain pep5, hits give low values 1.02 | S. cerevisiae deletion strains, locus YMR263W, strain SAP30, hits give low values 1.02 | S. cerevisiae deletion strains, locus YMR307W, strain GAS1, hits give low values 1.03 | S. cerevisiae deletion strains, locus YNL067W, strain RPL9B, hits give low values 1.02 | S. cerevisiae deletion strains, locus YNL071W, strain lat1, hits give low values 1.01 | S. cerevisiae deletion strains, locus YNL153C, strain GIM3, hits give low values 1.01 | S. cerevisiae deletion strains, locus YNL183C, strain NPR1, hits give low values 0.968 | S. cerevisiae deletion strains, locus YNL209W, strain ssb2, hits give low values 1.01 | S. cerevisiae deletion strains, locus YNL233W, strain BNI4, hits give low values 1.01 | S. cerevisiae deletion strains, locus YNL248C, strain rpa49, hits give low values 0.948 | S. cerevisiae deletion strains, locus YNL250W, strain rad50, hits give low values 1.01 | S. cerevisiae deletion strains, locus YNL271C, strain bni1, hits give low values 1.03 | S. cerevisiae deletion strains, locus YNL298W, strain CLA4, hits give low values 1.04 | S. cerevisiae deletion strains, locus YNL307C, strain MCK1, hits give low values 1.04 | S. cerevisiae deletion strains, locus YNL322C, strain KRE1 (second series), hits give low values 1.01 | S. cerevisiae deletion strains, locus YNL322C, strain KRE1, hits give low values 1 | S. cerevisiae deletion strains, locus YNR049C, strain mso1, hits give low values 1.02 | S. cerevisiae deletion strains, locus YNR052C, strain pop2, hits give low values 1.01 | S. cerevisiae deletion strains, locus YOL012C, strain htz1 1.96 | S. cerevisiae deletion strains, locus YOL147C, strain pex11, hits give low values 1.03 | S. cerevisiae deletion strains, locus YOR001W, strain rrp6, hits give low values 1.04 | S. cerevisiae deletion strains, locus YOR061W, strain CKA2, hits give low values 1.01 | S. cerevisiae deletion strains, locus YOR069W, strain VPS5, hits give low values 1.01 | S. cerevisiae deletion strains, locus YOR070C, strain gyp1, hits give low values 1.01 | S. cerevisiae deletion strains, locus YOR080W, strain dia2, hits give low values 1.03 | S. cerevisiae deletion strains, locus YOR083W, strain WHI5, hits give low values 1.03 | S. cerevisiae deletion strains, locus YOR106W, strain vam3, hits give low values 1.03 | S. cerevisiae deletion strains, locus YOR136W, strain idh2, hits give low values 1.03 | S. cerevisiae deletion strains, locus YOR144C, strain elg1, hits give low values 1.02 | S. cerevisiae deletion strains, locus YOR184W, strain ser1, hits give low values 1.03 | S. cerevisiae deletion strains, locus YOR231W, strain MKK1, hits give low values 1.01 | S. cerevisiae deletion strains, locus YOR265W, strain rbl2, hits give low values 1.02 | S. cerevisiae deletion strains, locus YOR270C, strain vph1, hits give low values 1.04 | S. cerevisiae deletion strains, locus YOR290C, strain snf2, hits give low values 1.01 | S. cerevisiae deletion strains, locus YOR316C, strain cot1, hits give low values 1.03 | S. cerevisiae deletion strains, locus YPL051W, strain arl3, hits give low values 1.02 | S. cerevisiae deletion strains, locus YPL055C, strain LGE1, hits give low values 1.03 | S. cerevisiae deletion strains, locus YPL078C, strain atp4, hits give low values 1.03 | S. cerevisiae deletion strains, locus YPL106C, strain sse1, hits give low values 1.03 | S. cerevisiae deletion strains, locus YPL240C, strain hsp82, hits give low values 1.01 | S. cerevisiae deletion strains, locus YPL241C, strain CIN2, hits give low values 1 | S. cerevisiae deletion strains, locus YPL256C, strain CLN2, hits give low values 1.01 | S. cerevisiae deletion strains, locus YPR119W, strain clb2, hits give low values 1.03 | S. cerevisiae deletion strains, locus YPR141C, strain kar3, hits give low values 1.04 | S. cerevisiae deletion strains, locus YPR163C, strain tif3, hits give low values 1.04 | S. cerevisiae deletion strains, locus YPR167C, strain met16, hits give low values 1.03 | S. cerevisiae deletion strains, strain wtn01, hits give low values 1.02 | S. cerevisiae strains, strain wild type, hits give low values 1.01
